SNCA viab count: GF-AFC viability counterscreen for inhibitors of alpha-synuclein gene (SNCA) expression; HEK-293-SNCA-luc viability, GF-AFC fluorescence, 24 h; Potency, µM (highest dose often 57.1 µM), for the others: at the highest dose activity change, negative = cytotoxicity, usual class: cytotoxic; 150,000 tested, 0.12% active; AID 1671193, 2021;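 note: 0% = DMSO-treated cells and -100% = medium-only wells without cells; nearly all actives have a fitted effect of over 30% in size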
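Cytotoxicity counterscreen: after 24 h compound treatment of genome-edited SNCA-luciferase HEK-293 cells, live-cell protease substrate GF-AFC read by fluorescence after 30 min; activity scaled between DMSO (0%) and medium-only (-100%), curves Hill-fitted.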
SNCA expr inh: Primary qHTS assay for inhibitors of alpha-synuclein gene (SNCA) expression | Potency, µM (top dose mostly 57.2 µM), for the others: at the top dose activity change, negative = inhibition, most hits filed as inhibitors | HEK-293 SNCA-luciferase knock-in, luminescence, 24 h | 140,000 tested, 0.17% active | AID 1671194, 2021;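 note: plate controls were DMSO cells for no effect and cell-free wells for full effect; nearly all actives have a fitted effect of over 45% in size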
3T3 cytotox: Cytotoxic Profiling in NIH 3T3 Cell Line of Diverse Libraries Using Quantitative High-Throughput Screening | NIH 3T3 viability, CellTiter-Glo ATP luminescence, 48-72 h | Potency, µM (titrated, usually from 96.7 µM), inactives show at the highest dose activity change, negative = cytotoxicity, most hits filed as inhibitors | 94,000 tested, 4.3% active | AID 1345082, 2018; note: nearly all actives have a fitted effect of over 55% in size
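NIH 3T3 cells at 400 cells/well received 23 nL of compound by pintool and were incubated 48 or 72 h at 37 °C. Viability was read as ATP-coupled CellTiter-Glo luminescence.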
HEK293 tox: Cytotoxic Profiling in HEK 293 Cell Line of Diverse Libraries Using Quantitative High-Throughput Screening; HEK 293 viability, ATP luminescence (CellTiter-Glo), 48-72 h; AID 1345083, 2018; Potency, µM (highest dose often 115 µM), inactives show at the highest dose activity change, negative = cytotoxicity, usual class: inhibitors; 94,000 tested, 6.6% active; note: nearly all actives have a fitted effect of over 60% in size
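CellTiter-Glo luminescence (cellular ATP) was read after 48 or 72 hr of compound exposure at 37 degree Celsius. Cells were HEK 293 plated at 250 cells/well.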
FLuc inh: Firefly luciferase inhibition profiling of diverse chemical library using quantitative high-throughput screening; 76,000 tested, 2.5% active; Potency, µM (highest dose often 115 µM), usual class: inhibitors; purified P. pyralis luciferase, luminescence, biochemical; Luciferin 4-monooxygenase (Photinus pyralis), P08659; note: nearly all actives have a fitted effect of over 65% in size
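FLuc 10nM, D-luciferin 10uM, ATP 10uM, Mg acetate 10mM, Tris acetate pH 7.5, Tween/BSA; cpd qHTS; enzyme added last; CCD luminescence.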
NPR1 antag: Natriuretic polypeptide receptor (hNpr1) antagonism - Primary qHTS; Atrial natriuretic peptide receptor 1 (Homo sapiens), P16066; AID 1347048, 2019; HEK293 hNpr1 GloSensor cGMP, ANP-stimulated luminescence; 76,000 tested, 1.6% active; Potency, µM (doses to about 46.3 µM), without a hit: top-dose activity change, negative = inhibition, actives largely listed as inhibitors; calls by dose curve; note: nearly all actives have a fitted effect of over 60% in size
Target sequence (P16066 whole entry, looked up): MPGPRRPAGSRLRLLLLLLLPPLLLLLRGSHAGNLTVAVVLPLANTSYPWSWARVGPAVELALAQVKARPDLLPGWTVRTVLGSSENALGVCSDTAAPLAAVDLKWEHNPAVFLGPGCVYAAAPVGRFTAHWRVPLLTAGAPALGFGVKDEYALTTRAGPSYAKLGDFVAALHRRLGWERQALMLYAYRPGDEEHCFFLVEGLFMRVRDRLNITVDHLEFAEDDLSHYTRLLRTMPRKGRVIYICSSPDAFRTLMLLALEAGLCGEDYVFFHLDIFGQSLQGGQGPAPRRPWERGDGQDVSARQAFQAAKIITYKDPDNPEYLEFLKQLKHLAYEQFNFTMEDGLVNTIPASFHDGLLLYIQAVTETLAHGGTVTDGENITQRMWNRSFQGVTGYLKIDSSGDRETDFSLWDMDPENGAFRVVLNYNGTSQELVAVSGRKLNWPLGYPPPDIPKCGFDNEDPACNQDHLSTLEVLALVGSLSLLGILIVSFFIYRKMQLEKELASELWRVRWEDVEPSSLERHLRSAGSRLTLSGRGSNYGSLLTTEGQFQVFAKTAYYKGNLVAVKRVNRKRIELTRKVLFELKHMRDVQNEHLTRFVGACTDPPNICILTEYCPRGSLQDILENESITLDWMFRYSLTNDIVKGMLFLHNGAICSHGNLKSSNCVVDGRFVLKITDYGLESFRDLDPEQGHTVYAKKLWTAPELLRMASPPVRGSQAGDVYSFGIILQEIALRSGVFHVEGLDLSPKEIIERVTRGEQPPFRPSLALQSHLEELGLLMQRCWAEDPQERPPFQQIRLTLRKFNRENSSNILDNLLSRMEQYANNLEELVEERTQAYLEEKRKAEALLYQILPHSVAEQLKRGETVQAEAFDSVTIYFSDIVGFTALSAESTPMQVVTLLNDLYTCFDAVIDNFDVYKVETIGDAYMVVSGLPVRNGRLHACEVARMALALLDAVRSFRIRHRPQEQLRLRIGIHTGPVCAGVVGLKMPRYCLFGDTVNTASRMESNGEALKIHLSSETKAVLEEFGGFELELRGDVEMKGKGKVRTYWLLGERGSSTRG
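Compound pre-incubated 30 min at room temperature on GloSensor-loaded HEK293 cells stably carrying hNpr1 and the pGS-40F cGMP biosensor. Stimulation uses hNppA at 0.1 nM final; luminescence is taken at baseline and 20 min post-agonist.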
The depositor's hits bear a star; i = inactive; ? = inconclusive; / = no result shown; ! = a repeat was not active; [ ] = another dose, or the depositor's remark. Hits are enriched below; roughly 7.4% of the tested compounds scored in any of these assays. Unless noted, calls come from the whole dose curve; as a rule, active = well fitted curve in the direction sought with a large enough effect; inconclusive = small, poorly fitted or top-dose-only effect, or another doubt; inactive = no such curve, though single readings can be large; an effect the other way counts as inactive or inconclusive. Unless noted, % is set by controls: 0 for no effect and ±100 for the full control effect; potency is the fitted concentration of half-maximal effect.

SMILES | SNCA viab count | SNCA expr inh | 3T3 cytotox | HEK293 tox | FLuc inh | NPR1 antag
COc1ccc(-c2cc(-c3ccc4c(c3)C(=O)NC4)cn3cncc23)cc1 | ? | -17%[87.6 µM] | ? | ? | i | -2%[70.6 µM]
O=C1NCc2ccccc2CC12CCN(Cc1ccccn1)CC2 | 2% | -11% | i | i | / | /
Cc1noc(C)c1S(=O)(=O)N1CCCC(CCc2ccc(F)c(F)c2)C1 (stereo not given) | 6% | 20% | ? | 45µM* | i | -15%
CC(C)c1noc(-c2cn(C3CCN(C(=O)c4cccc5[nH]ccc45)CC3)nn2)n1 | 3% | -9% | -23% | 45µM* | i | 0%
c1ccc(CNC[C@H]2Cn3c(-c4ccc5c(c4)OCCO5)cnc3CO2)cc1 | -1%[87.6 µM] | -11%[87.6 µM] | -22%[138 µM] | ? | i | -23%[70.6 µM]
COCCn1ncc(N2CCC(NC(=O)C(C)C)CC2)cc1=O | 4% | 33% | 4% | i | i | 2%
CCCN(CC1CCOC1)S(=O)(=O)c1cccc(OC)c1 (stereo not given) | -19% | -13% | 3% | 0% | i | 0%
Cc1ccc(CN2CCc3ncc(C(=O)NCCOc4ccccc4)n3CC2)o1 | -22%[87.6 µM] | ? | 35µM* | 50µM* | i | -10%[70.6 µM]
COc1ccc(-n2nc(C3CCCN(C(=O)Nc4ccc(Cl)cc4)C3)[nH]c2=O)cc1 (stereo not given) | -20% | 24% | -25% | ? | i | 0%
CCc1nnc(NC(=O)c2nc(S(=O)(=O)Cc3ccc(C)cc3)ncc2Cl)s1 | 28µM* | ? | / | / | / | /
Cc1ccc(-c2cccc(CN)c2)c(C)c1 | 2%[87.6 µM] | 19%[87.6 µM] | 28µM* | 45µM* | / | /
CCCCN1CCN(C(=O)c2csc(N3CCN(c4cccc(Cl)c4)CC3)n2)CC1 | ? | ? | ? | 22µM* | i | -30%
CC(=O)Nc1cccc(-c2ccc3ncn(-c4cccnc4)c(=O)c3n2)c1 | 7%[87.6 µM] | 11%[87.6 µM] | ? | -23%[172 µM] | i | 1%[70.6 µM]
Cc1ccc(CC(=O)N2CCC(c3n[nH]c(=O)n3-c3ccccc3)CC2)cc1 | -6% | -2% | 35µM* | -7% | i | 0%
COc1cccc(-c2cc(C(=O)NCc3c(C)cc(C)[nH]c3=O)c3c(c2)ncn3C)c1OC | -17% | 11% | ? | -12% | i | -11%
COc1nc2c(cc1CNC(=O)C1CCCO1)C(=O)N(CCc1ccccn1)C2 (stereo not given) | -4% | -14% | i | i | i | 1%
O=C(O)C1CCc2nnc(C3CCCN(C(=O)c4cccc(Cl)c4)C3)n21 (stereo not given) | 4% | 3% | -2% | 4% | / | /
CC(CN)(c1ccccn1)N1CCCC1 (stereo not given) | -3%[87.6 µM] | 8%[87.6 µM] | -11%[174 µM] | -2%[230 µM] | / | /
CC(C)CCN1CCOc2cc([S+](=O)([O-])Nc3nncs3)ccc2C1 | 1%[87.6 µM] | 8%[87.6 µM] | 32µM* | -12%[172 µM] | i | 0%[70.6 µM]
CCCN1C(=O)CCc2cc(NC(=O)c3ccc(OC(F)(F)F)cc3)ccc21 | -18% | 6% | 40µM* | ? | ? | ?
Cn1cc(CN2CCc3ccccc32)ccc1=O | ? | 7% | ? | ? | i | ?
CN(C)C(=O)c1ccc(-c2cc(NC3CCCC3)nc3[nH]ccc23)o1 | 0% | 15% | ? | 45µM* | ? | 6%
OC[C@@H]1CN(C2CCC2)C[C@H]1c1nc(-c2ccncc2)no1 | -6% | 138% | -3% | -15% | 45µM* | 2%
COCCN1C(=O)c2cccn2CC1CNC(=O)NCc1ccc(OC)cc1 (stereo not given) | -5% | -10% | ? | -17% | i | 0%
COc1cccc(-c2ccc(CN)cc2)c1 | 3%[87.6 µM] | 17%[87.6 µM] | ? | -29%[172 µM] | / | /
SMILES | SNCA viab count | SNCA expr inh | 3T3 cytotox | HEK293 tox | FLuc inh | NPR1 antag
COc1cc(C)c(CN2CCCn3nc(C(=O)N4CCCC4)cc3C2)cc1C | -6% | 19% | 45µM* | 45µM* | i | -9%
Cc1nnc(-c2cc(Nc3cccc(N(C)C)c3)ccn2)n1C1CCCCC1 | 0%[87.6 µM] | 10%[87.6 µM] | ? | 89µM* | i | -6%[70.6 µM]
COc1ccccc1-c1ccc2c(C(=O)N3CCOCC3)nn(C)c2n1 | -29%[87.6 µM] | 30%[87.6 µM] | -19%[138 µM] | -3%[172 µM] | / | /
O=C(Nc1ccc(F)cc1)c1ccc(Cn2ccn3nc4c(c3c2=O)CCCC4)cc1 | 9% | -2% | -22% | -16% | i | 0%
CCN(CC)C[C@H]1O[C@H](Cc2cc(-c3ccc(F)cc3)on2)CC[C@@H]1O | -1%[87.6 µM] | 94%[87.6 µM] | ? | ? | ? | ?
O=C(Nc1ccc(Cl)cc1)N1CCC2(C1)C(=O)N(CCc1ccccc1)c1ccccc12 (stereo not given) | -28% | ? | ? | 32µM*! | i | -11%
COCCN1CCNc2cc(-c3cc(Cl)ccc3OC)ncc2C1 | -15%[87.6 µM] | -19%[87.6 µM] | ? | ? | ? | -2%[70.6 µM]
CC(C)c1ccc(C(=O)NCc2ccnc3[nH]ccc23)cc1 | -3%[87.6 µM] | 28%[87.6 µM] | ? | ? | 25µM* | -3%[70.6 µM]
CCc1cn[nH]c1C1CCCN(C(=O)c2oc3cc(C)ccc3c2C)C1 (stereo not given) | 2% | 7% | 45µM* | ? | i | -3%
CCn1cc(CN2CCC3(CCC(=O)N(C(C)C(=O)O)C3)CC2)cn1 (stereo not given) | 3% | 25% | -5% | 5% | i | -9%
CCc1ccc(CNC(=O)c2nnn3cc(C)[nH]c(=O)c23)cc1 | 17% | -8% | 35µM* | -29% | i | -30%
NC(=O)c1cccc(-c2ncc3c(n2)OCCN(c2ccccc2)C3=O)c1 | -3%[87.6 µM] | 5%[87.6 µM] | ? | ? | 45µM* | 1%[70.6 µM]
Cn1ncc2c(C(=O)NCc3ccccn3)cc(-c3cccnc3)nc21 | 3%[87.6 µM] | 7%[87.6 µM] | ? | ? | / | /
O=C(c1ccoc1)N1CCC(Cc2nc(-c3ccncc3)n[nH]2)C1 (stereo not given) | 5% | ? | -5% | -7% | i | 2%

Screening data (PubChem)
